Assay outcomes (PubChem)
H9c2 protect: modulators protecting cardiomyocytes from myocardial damage. protection from H2O2 cell death, % at 20 µM. H9c2 cardiomyocytes, H2O2 injury protection, ATPLite, 2 h. 0.63% of 360,000 active. AID 588492;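 active = compounds giving at least 50% protection of heart cells from peroxide-induced death in the single-dose screen, raw or plate-pattern-corrected value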
GAA850 FXN act: activators of GAA850 frataxin (FXN) promoter | HEK293 lucGAA850 FXN promoter luciferase reporter, 24 h; percent of 10 µM SAHA response | activation, % at 6 µM | 0.56% of 360,000 active;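 active = activation above the average of all compounds screened plus 3 SD, cutoff fixed separately per campaign, cut at about 7.5% in these data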
COUP-TFII inh: inhibitors of human COUP-TFII (NR2F2); 0.7% of 370,000 active; inhibition, % at 8.6 µM; HEK293T NGFI-A luciferase reporter, luminescence; P24468;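 active = inhibition above a per-plate cutoff, mean inhibition of test wells between control levels plus 3 SD, cut at about 38% in these data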;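 note: cells cotransfected with COUP-TFII expression vector driving the NGFI-A reporter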
SMARCA2 activ: SMARCA2 function activation, primary screen; AID 652017; MG213 cells, MMTV-luciferase reporter, dexamethasone, overnight; activation, % at 9.1 µM; 1% of 370,000 active; in the data active = activation above about 7.8%
GalR3 antagonist: blocks the human galanin receptor 3; 0.44% of 360,000 active; AID 651719; inhibition, % at 3 µM; HEK293 GalR3-CNG cAMP membrane potential fluorescence; galR3 body fused to GalR1 C-terminus; O60755;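 active = inhibition above the screen-wide average plus 3 SD, cut at about 13% in these data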;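 note: forskolin and galanin both at EC90 stimulate the cells; cAMP rise reported by CNG channel membrane potential dye signal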
Target sequence (O60755 1-299 limits assumed): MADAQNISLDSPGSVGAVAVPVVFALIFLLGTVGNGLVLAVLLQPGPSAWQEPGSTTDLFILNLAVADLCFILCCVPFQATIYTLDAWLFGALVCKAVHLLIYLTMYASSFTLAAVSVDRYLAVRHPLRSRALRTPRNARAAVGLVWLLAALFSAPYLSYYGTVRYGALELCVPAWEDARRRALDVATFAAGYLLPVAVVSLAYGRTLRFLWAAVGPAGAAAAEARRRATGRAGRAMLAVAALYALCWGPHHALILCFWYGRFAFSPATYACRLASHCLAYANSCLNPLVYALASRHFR
Gli-Sufu block: Gli-Sufu pathway antagonism | inhibition, % at 5 µM | 0.74% of 340,000 active | Sufu-KO-LIGHT fibroblasts, Gli luciferase reporter luminescence | AID 588413;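 active = inhibition above about 55%, limit read from the data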
Gli-Sufu confirm: Gli-SUFU antagonism confirmation, single concentration | shares compounds with Gli-Sufu block | inhibition, % at 5 µM | Sufu-KO-LIGHT cells, Gli luciferase reporter, luminescence | 40% of 2,500 active | AID 602428;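 active = mean inhibition at 5 µM reaching about 45%, limit read from the data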
Gli cytotox: cytotoxicity counter-screen for Gli-SUFU antagonists; shares compounds with Gli-Sufu block; Sufu-KO-LIGHT cells cytotoxicity, ATP luminescence; cytotoxicity, % at 5 µM; 32% of 2,500 active;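 active = mean cytotoxicity at 5 µM above about 25%, limit read from the data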;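 note: cells exposed to compound overnight for roughly 16 to 18 hours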
Wnt3a counter: Wnt3a reporter inhibition counter-screen; 20% of 2,500 active; Wnt-LIGHT cells, Wnt3a-driven luciferase reporter, luminescence; shares compounds with Gli-Sufu block; inhibition, % at 6.25 µM;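 active = mean inhibition above about 25%, limit read from the data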
GalR3 conf: confirmation of human galanin receptor 3 antagonists; HEK293 GalR3 CNG cAMP biosensor, membrane potential fluorescence; galR3 fused to GalR1 carboxy tail; challenged with forskolin and galanin at EC90; inhibition, % at 3 µM; 59% of 1,600 active; AID 652245; shares compounds with GalR3 antagonist;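 active = inhibition above the primary screen's cutoff, the mean inhibition of all screened compounds plus 3 SD, cut at about 13% in these data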
CNG parental: counter-screen for GalR3 antagonists: nonspecific agonists in parental HEK-CNG cells; HEK293-CNG parental cells, cAMP membrane potential fluorescence; normalised: DMSO wells 0%, forskolin wells 100%; shares compounds with GalR3 antagonist; 10% of 1,600 active; activation, % at 3 µM; in the data active = activation above about 1.3%
VP16 Luc counter: VP16 inhibition counter-screen for COUP-TFII; shares compounds with COUP-TFII inh; HEK293 Gal4-VP16 luciferase reporter, luminescence; inhibition, % at 8.5 µM; 25% of 2,500 active; in the data active = inhibition above about 13%
NR2F2 inh conf: COUP-TFII (NR2F2) inhibition, confirmation assay | shares compounds with COUP-TFII inh | HEK293 NGFI-A luciferase reporter, luminescence | inhibition, % at 8.5 µM | 45% of 2,500 active;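 active = mean inhibition over three repeats above a set limit taken from the earlier primary screen, cut at about 38% in these data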
Hits are given with their value; 0 = inactive; - = not tested or not shown. The list is not random: actives were taken first. Their share in the collection is about 3.4%.

SMILES | H9c2 protect | GAA850 FXN act | COUP-TFII inh | SMARCA2 activ | GalR3 antagonist | Gli-Sufu block | Gli-Sufu confirm | Gli cytotox | Wnt3a counter | GalR3 conf | CNG parental | VP16 Luc counter | NR2F2 inh conf
Brc1ccc(-c2csc(N3CCCCCC3)n2)cc1 | 0 | 0 | 0 | 0 | 0 | 0 | 59 | 0 | 27 | - | - | - | -
O=C(N/N=C/c1cccs1)c1ccc2c(c1)OCO2 | 0 | 0 | 0 | 0 | 0 | 0 | - | - | - | - | - | - | -
Cc1cc(C(=O)COc2ccccc2C(N)=O)c(C)n1CC1CCCO1 (centres undefined) | 0 | 0 | 57 | 0 | 0 | 58 | 56 | 37 | 0 | - | - | 0 | 39
Cc1cc(N)n(Cc2ccc(Cl)cc2)n1 | 0 | 0 | 0 | 0 | 0 | 0 | - | - | - | - | - | - | -
c1ccc2c(c1)OCC(CNc1ncnc3sccc13)O2 (centres undefined) | 0 | 0 | 78 | 0 | 97 | 76 | 74 | 0 | 0 | 105 | 0 | 0 | 58
Cc1ccc(SCn2nnc3ccccc3c2=O)c(C)c1 | 0 | 0 | 0 | 0 | 0 | 0 | - | - | - | - | - | - | -
COc1ccc(C2=NOC(C(=O)NCc3ccccc3)C2)cc1 (centres undefined) | 0 | 0 | - | - | - | 55 | 0 | 54 | 0 | - | - | - | -
CC(=O)OCC1=C(C(=O)O)N2C(=O)C(NC(=O)c3ccc(COc4ccc(Cl)cc4)o3)C2SC1 (centres undefined) | 0 | 0 | 0 | 0 | 0 | 0 | 0 | 0 | 0 | - | - | - | -
CC(C)NC(=O)c1ccccc1NC(=O)C1CCCO1 (centres undefined) | 0 | 0 | 0 | 0 | 0 | 59 | 0 | 0 | 0 | - | - | - | -
CCN1CCN(C(=O)/C=C/c2ccc(OC)cc2)CC1 | 0 | 0 | 0 | 0 | 0 | 60 | 0 | 27 | 0 | - | - | - | -
CCc1nc2ccc(C(=O)NCCCN3CCCC3=O)cn2c1N(CC)CCOC | 0 | 0 | 0 | 0 | 0 | - | - | - | - | - | - | - | -
CCOC(=O)N1CCN(C(=O)CSC2=NS(=O)(=O)c3ccccc3N2)CC1 | 0 | 0 | 0 | 0 | 0 | 0 | - | - | - | - | - | - | -
Cc1c(C(C)C)c(=O)n(-c2ccc(S(=O)(=O)NCc3ccccc3)cc2)n1C | 0 | 0 | 63 | 0 | 91 | 71 | 63 | 0 | 0 | 102 | 0 | 0 | 53
Cc1cc(Br)c(S(=O)(=O)NCc2ccncc2)cc1C | 0 | 0 | 54 | 0 | 101 | 0 | 52 | 0 | 26 | 105 | 0 | 0 | 47
S=C(NCCc1ccccc1)N1CCN(C(=S)NCCc2ccccc2)CC1 | 0 | 0 | 0 | 0 | 0 | 0 | - | - | - | - | - | - | -
Cc1cc(C)c(C#N)c(SCc2nnc(-c3ccccc3)o2)n1 | 0 | 0 | 81.3 | 0 | 0 | 70.0 | 82.7 | 34.7 | 96.2 | - | - | 56.8 | 91.8
CC(=O)c1cn(CCOc2ccccc2C)c2ccccc12 | 0 | 0 | 60.9 | 0 | 0 | 64.6 | 56.3 | 0 | 29.6 | - | - | 0 | 53.8
COc1ccc2cc(C(=O)C3CCCN(C(=O)C4=NN(C)C(=O)CC4)C3)ccc2c1 (centres undefined) | 0 | 0 | 0 | 0 | 0 | 0 | - | - | - | - | - | - | -
Cc1nnc(NCc2ccncc2)c2ccccc12 | 0 | 0 | 0 | 0 | 0 | 0 | 0 | 0 | 0 | - | - | - | -
